Assay outcomes (PubChem)
TDP43 rescue = qHTS of TDP-43 Inhibitors. TDP-43 expressing yeast growth rescue, BacTiter-Glo, 24 h. Potency, µM (highest dose often 46.1 µM), inactives show at the highest dose growth rescue (activation), usual class: activators. 1.8% of 410,000 active; note: potency is the fitted concentration of half-maximal effect; % of control where 0% means no effect; nearly all actives have a fitted effect of over 50% in size
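Growth rescue of TDP-43-toxic yeast measured as ATP luminescence (BacTiter-Glo). Cells grown to mid-log in raffinose, induced in galactose at OD600=0.02, exposed to compound 24 hr at 30 deg C.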
aSyn rescue = qHTS of alpha-syn Inhibitors. Potency, µM (series often up to 46.1 µM), for the others: at the top dose growth rescue (activation), most hits filed as activators. AID 652106, 2013. 0.14% of 370,000 active. Yeast expressing alpha-synuclein, growth rescue, BacTiter-Glo, 24 h; note: potency is the fitted concentration of half-maximal effect; % of control where 0% means no effect; nearly all actives have a fitted effect of over 65% in size
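Screening used galactose-induced yeast with toxic alpha-synuclein levels, exposed to compound for 24 hr at 30 deg C. Cell growth, read with BacTiter-Glo luminescence, gave the measured signal.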
CCT chaperon mod = High-Throughput Screening for Modulators of Cytosolic Chaperonin Activity | purified chaperonin ATPase assay, HTRF ADP detection, 30 min | activity change, % (no concentration beside the values), hits read low | 0.3% of 360,000 active | AID 651819, 2012; in the data active = activity change below about -30%; note: % is set by controls: 0 for no effect and ±100 for the full control effect
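TRiC (40 or 20 nM final, by batch activity) in 30 mM Tris pH 7.4, 100 mM KCl, 5 mM MgCl2, 1 mM DTT was treated with compound at 76 uM single dose, then 10 uM ATP, 30 min at 37 °C. ADP was read by HTRF Transcreener.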
Mm-Cpn inhibitor = Inhibitors of TCP-1 ring complex (TRiC) of Methanococcus maripaludis (MmCpn): qHTS | Chaperonin Mm-Cpn (Methanococcus maripaludis) | purified Mm-Cpn ATPase, ADP Transcreener TR-FRET | Potency, µM (highest dose often 76.9 µM), inactives show at the top dose activity, negative = inhibition, hits mostly inhibitors | 0.031% of 330,000 active; note: potency is the fitted concentration of half-maximal effect; % is set by controls: 0 for no effect and ±100 for the full control effect; nearly all actives have a fitted effect of over 80% in size
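ATP (10 uM final) was added to archaeal chaperonin (25 nM final) after 10 min exposure to test compound at 37°C; after 30 min further incubation, ADP was detected by competitive TR-FRET.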
Abeta rescue = qHTS for compounds that reverse cellular toxicity of Amyloid beta (A-beta) peptide in yeast: Primary Screen; Potency, µM (series often up to 46.1 µM), usual class: activators; yeast expressing A-beta42, growth rescue, OD600, 48 h; response scale: 0% DMSO, 100% iron-clioquinol control; AID 1347071, 2019; 0.063% of 410,000 active; note: potency is the fitted concentration of half-maximal effect; nearly all actives have a fitted effect of over 55% in size
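Yeast growth medium received pinned compounds, then yeast cells expressing toxic A-beta were added; plates incubated at 30 C for 48 hr. Growth read as absorbance at 600 nm, normalized to DMSO and equimolar FeCl3 plus clioquinol controls.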
FUS suppressor = qHTS for Suppressors of FUS Proteinopathy: Primary screen using FUS-linked yeast assay; S. cerevisiae FUS-expressing, growth rescue, OD600, 24 h; Potency, µM (doses to about 76.6 µM), usual class: activators; 0.24% of 390,000 active; AID 1347120, 2019;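 note: potency is the fitted concentration of half-maximal effect; plate controls were DMSO vehicle for no effect and reference control for full effect; nearly all actives have a fitted effect of over 55% in size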
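Cultures pregrown in 2.5% raffinose medium are shifted to minimal medium containing 2% galactose to express toxic FUS. Compounds are tested at several concentrations. After 24hr at 30C, growth is quantified at 600 nm absorbance.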
* marks the source's active call; other numbers are inactive results; i = inactive; ? = inconclusive; / = no result shown. In the library only some 2.3% were active in any assay of this set; here they are far more common. Unless noted, calls come from the whole dose curve; as a rule, active = well fitted curve in the direction sought with a large enough effect; inconclusive = small, poorly fitted or top-dose-only effect, or another doubt; inactive = no such curve, though single readings can be large; an effect the other way counts as inactive or inconclusive.

SMILES | TDP43 rescue | aSyn rescue | CCT chaperon mod | Mm-Cpn inhibitor | Abeta rescue | FUS suppressor
COc1ccc2cc3cc(C(=O)N(C)C4CCCCC4)oc3nc2c1 | 18µM* | 13% | -3 | -1% | i | i
CCOC(=O)C1=CN(Cc2cccc(F)c2)S(=O)(=O)NC1c1ccc(Br)cc1F (stereo not given) | 16µM* | 0% | 0 | 4% | i | i
COCC(=O)N(c1ccc(C(C)(C)C)cc1)C(C(=O)NC(C)(C)C)c1cccnc1 (stereo not given) | / | / | / | / | / | i
COc1ccccc1-c1nnc2sc(COc3ccc(F)cc3)nn12 | 11µM* | 4% | -2 | -4% | i | ?
Cc1cccc(S(=O)(=O)N2CCN(c3nc(-c4cccs4)nc4ccccc34)CC2)c1 | / | -3% | / | / | / | /
O=C(c1oc(=O)c2ccccc2c1-c1ccccc1)N1CCOCC1 | -5% | 0% | 0 | 2% | i | i
COc1cc2c(NC3CCN(C)CC3)nc(N3CCCN(C)CC3)nc2cc1OCCCC(C)C | / | -19% | / | / | / | /
Cc1ccc(C)c(NC(=O)c2cnn(-c3cccc(F)c3)c2C2CCN(C(=O)OC(C)(C)C)CC2)c1 | 35µM* | / | / | / | i | ?
COc1ccccc1CC(=O)N1CCN(c2cccc(Cl)c2)CC1 | 13µM* | 3% | 1 | 2% | i | i
COC(=O)C1CN(Cc2ccccc2)CCS(=O)(=O)N1Cc1cn(Cc2ccc(F)cc2)nn1 (stereo not given) | / | / | / | / | / | i
CCn1nc(C)c2c(-c3ccccc3)cc(=O)n(C(C)C(=O)Nc3cc(C)ccc3C)c21 (stereo not given) | 4% | / | / | / | i | i
C=CCOC(=O)c1cn(CC)c2nc(C)ccc2c1=O | ? | -3% | -2 | 4% | i | i
Cc1nc2ccccc2cc1OCc1ccccc1 | 18µM* | 3% | 0 | 0% | i | i
CCCCn1c(SCC(=O)Nc2cc(NC(=O)c3ccco3)ccc2C)nc2ccccc2c1=O | -10% | -2% | 0 | -4% | i | 32µM*
Cc1ccc(C2C(C(=O)c3cc4ccccc4o3)=C(O)C(=O)N2CCN2CCOCC2)cc1 (stereo not given) | 5% | 4% | 1 | -13% | / | i
c1ccc(C(Cc2nc(-c3ccncc3)no2)c2ccccc2)cc1 | 35µM* | 1% | 1 | -1% | i | i
N#Cc1ccccc1OCC(=O)Nc1nc(-c2ccccn2)cs1 | 25µM* | ? | 0 | / | ? | i
O=C(NNC(=O)c1ccc(Cl)cc1Cl)c1csc(-c2cccnc2)n1 | 0% | 5% | -1 | 0% | i | i
CCN=c1scc(C)n1/N=C/c1cc(Br)c(O)c(Br)c1 | 3.2µM* | -18% | 1 | 0% | i | i
CC(Oc1ccccc1)C(=O)Nc1nc(-c2ccncc2)cs1 (stereo not given) | 11% | -4% | 1 | 1% | i | i
CCn1cc2nc(SCC(=O)Nc3cc(OC)cc(OC)c3)n(Cc3ccc(Cl)cc3)c(=O)c2n1 | 3% | / | / | / | i | 22µM*
O=C(Nc1ccon1)Nc1cccc(Cl)c1Cl | 13µM* | 1% | -1 | 0% | i | i
c1ccc(Cn2c(-c3cncs3)nc3ccccc32)cc1 | 7.9µM* | -11% | 0 | -2% | i | i
COc1cccc(/C=C/c2nc3ccccc3nc2/C=C/c2cccc(OC)c2OC)c1OC | / | 3% | / | / | / | /
COc1ccc2oc(-c3ccccc3)c(C(N)=O)c2c1 | 13µM* | 1% | -1 | -8% | i | i
C/C(=N\Nc1ccc(C(=O)O)cc1)c1ccc(Br)cc1 | 10µM* | -1% | -1 | 2% | i | i
